Assay results taken from PubChem BioAssay AID651568 (National Center for Advancing Translational Sciences (NCATS), 2012).
Among all 1,200 compounds or so, about 55 (5%) were called active. Entries that show only a call come without a potency. Roughly 15% stayed inconclusive and do not appear here. The call rests on the fitted dose curve; in most records, active means well fitted inhibition curve with a large enough effect; inconclusive means small, poorly fitted or top-dose-only effect; inactive means no such curve, though single readings can be large or run the other way. Many of the other results were omitted from the sample, so actives are more common in it than they were.

Assay: qHTS Assay to Find Inhibitors of Chronic Active B-Cell Receptor Signaling: Hit Validation in Renilla Reporter Assay; further: nearly all actives have a fitted effect of over 70% in size
Settings: TMD8 IkB-Renilla luciferase reporter, NF-kB signaling; series mostly up to 57.5 µM
Source text: Diffuse large B-cell lymphoma (DLBCL) is the most common category of non-Hodgkin lymphoma, with ~20,000 new cases per year in the United States. DLBCL should be regarded as a collection of different neoplasms. Microarray gene expression analysis has defined two principal types of DLBCL, named for their similarity to normal B cell stages or activation states: a germinal center B-cell (GCB) type, and an activated B-cell (ABC) type. In ABC-DLBCL, a constitutive high-level activity of the NF-kappaB family of transcription factors has been observed (1) and NF-kappaB target genes are more highly expressed in ABC primary tumors than in GCB tumors. Functional studies have shown a constitutive high-level activity of the IkappaB (inhibitor of kappa-B) kinase (IKK) complex. […] Further analysis of DLBCL primary tumors for NF-kappaB target gene expression imply that although CARD11 is required for constitutive IKK activity in all ABC-DLBCL lines, mutations in CARD11 may be the root cause of IKK activation only in lines or tumors with such mutations. In other words, CARD11 mutations may explain NF-kappaB activation in only 10% of ABC-DLBCL cases. […] This process has been termed 'chronic active BCR signaling' (CABS). The goal of this screen is to find small-molecule inhibitors of the CABS pathway found in ABC-DLBCL lines using a cell-based assay that measures IkappaBalpa stability, which has already been extensively validated in the OCI-Ly3 line (PubChem AID:445; REF: 4). […] Hits from the primary screen were tested in this orthogonal secondary assay. NIH Molecular Libraries Probe Production Network [MLPCN] NIH Chemical Genomics Center [NCGC] MLPCN Grant: R03 DA031086 PI Name: Dr. R. Eric Davis
The IkB-Photinus/Renilla reporter assay differs from the primary assay in that the reporters are constitutively expressed, and based on luciferases that are different from the click beetle luciferases and each other. These differences should help to eliminate artifactual sources of activity specific to the primary assay. This assay uses the Dual-Glo substrate from Promega; extensively validated in a 96-well format, it could be converted to a smaller-well format. All lines needed for the IkB-Photinus/Renilla assay have already been prepared and extensively validated
Potency means the concentration at half of the fitted maximal effect.

Row | Compound | Potency
1 | CC1CCCN(c2ccc([N+](=O)[O-])cc2C(=O)c2ccccc2)C1 (stereo not drawn) | inactive
2 | CCOc1ccc(NC(=O)c2cc(OC)nc3ccccc23)cc1 | inactive
3 | COc1ccc(OC)c(Nc2c3c(nc4ccccc24)CCC3)c1 | inactive
4 | S=c1nc2ccccc2c2nc(-c3ccccc3Cl)[nH]n12 | inactive
5 | CC(=O)OCC(=O)[C@@]1(O)CC[C@H]2[C@@H]3CCC4=CC(=O)C=C[C@]4(C)[C@H]3[C@@H](O)C[C@@]21C | inactive
6 | COc1cc(OC)c(OC)cc1/C=C/C(=O)c1ccc(NS(=O)(=O)c2ccc(C)cc2)cc1 | inactive
7 | COc1ccc(C)cc1NC(=O)CNC(c1ccccc1)c1ccc(C)cc1 (stereo not drawn) | inactive
8 | O=C(c1cc([N+](=O)[O-])ccc1N1CCOCC1)N1CCN(c2ccccc2)CC1 | inactive
9 | Cc1c(C(=O)N/N=C/c2ccc(Cl)cc2)[nH]c2ccc(Cl)cc12 | inactive
10 | CCOc1ccc(C2=Nn3c(nnc3-c3ccccc3OC)SC2)cc1 | inactive
11 | O=C(Nc1ncc(Cc2ccc(SC(F)F)cc2)s1)c1ccc(OC(F)F)cc1 | inactive
12 | CC[C@]12c3[nH]c4cc(CCC(=O)N(C)C)ccc4c3CCN1C(=O)[C@@H](CC(=O)NCc1ccco1)C[C@@H]2C(=O)N1CCN(C(=O)c2ccco2)CC1 | inactive
13 | COc1ccc(Nc2cc3n(c(=O)n2)CCc2cc(OC)c(OC)cc2-3)c(C)c1 | inactive
14 | CCOC(=O)C1=C(C)NC(C)=C(C(=O)OCC)C1C(=O)OCC(=O)NCc1ccccc1OC | inactive
15 | COc1ccc(-c2sc3cc(OC)c(OC)cc3c2C#CC(C)(C)O)cc1 | inactive
16 | COc1ccccc1-c1cc(C(=O)Nc2cccnc2)no1 | inactive
17 | COc1ccc(C(=O)n2c(-c3ccco3)nc3ccccc32)cc1 | inactive
18 | Cc1ccccc1NC(=S)N=Nc1c(O)n(C)c2ccc(S(=O)(=O)N3CCOCC3)cc12 | inactive
19 | Cc1ccc(C(=O)Sc2cccccc2=O)cc1 | 6.75 µM (active)
20 | CCOC(=O)C1CCN(S(=O)(=O)c2c(Cl)ccc3nonc23)CC1 | 3.01 µM (active)
21 | CCOC(=O)c1[nH]c(C)c(C(=O)OCC)c1C | inactive
22 | C=CCN(C(=O)CSC1=NC(=O)CN1C(C)=O)c1nc(C)c(-c2ccccc2)s1 | inactive
23 | COc1ccccc1-c1nnc2sc(-c3ccc(N(C)C)cc3)nn12 | inactive
24 | O=C(Cc1n[nH]c(=O)c2ccccc12)OCC(=O)c1ccc2c(c1)OCCO2 | inactive
25 | O=C(CCl)Nc1cc(S(=O)(=O)N2CCCCCC2)ccc1Cl | inactive
26 | CCOc1ccc(N(CC(=O)Nc2ccccc2C)S(=O)(=O)c2c(C)noc2C)cc1 | inactive

Row | Compound | Potency
27 | O=[N+]([O-])c1ccc(Sc2nc3ccccc3o2)c([N+](=O)[O-])c1 | 3.01 µM (active)
28 | CNCc1ccccc1Sc1ccc(O)c(O)c1 | 10.7 µM (active)
29 | OC(CNCc1ccc(-c2ccccc2)cc1)c1ccccc1 (stereo not drawn) | inactive
30 | CCCc1nnc(NC(=S)Nc2ccccc2)s1 | inactive
31 | CCOC(=O)C(C)N1C(=O)S/C(=C/c2ccc3c(c2)n(C)c(=O)n3C)C1=O (stereo not drawn) | inactive
32 | O=C(N/N=C/c1ccc(Cl)cc1)c1n[nH]c2c1CCCC2 | inactive
33 | COc1cccc(/C=C/C(=O)Nc2cc(S(=O)(=O)N3CCOCC3)ccc2OC)c1 | inactive
34 | CCN(CC)c1ccc(NC(=O)CN2CCN(CC(=O)Nc3ccccc3F)CC2)cc1 | inactive
35 | CCn1c2ccccc2c2cc(NC(=O)c3cc(OC)cc(OC)c3)ccc21 | inactive
36 | COc1ccc(/C=N/NC(=O)c2ccc3c(c2)NC(=O)C(C)(C)O3)cc1OC | inactive
37 | CC(C)N=C(NS(=O)(=O)c1ccccc1)C(Cl)(Cl)Cl | 26.9 µM (active)
38 | CC1=CC(C)(C)N(S(=O)(=O)c2ccc(C)cc2)c2ccc(C)cc21 | inactive
39 | COc1ccc(S(=O)(=O)N2CCCCC2)cc1NS(=O)(=O)c1cc(Cl)ccc1Cl | inactive
40 | Cc1ccc(C)c(NS(=O)(=O)c2ccc(-c3cnc(C4CC4)o3)cc2)c1 | inactive
41 | Cc1ccc(Sc2c(CO)c(-c3ccccc3)nn2C)cc1 | inactive
42 | COc1ccc(C(=O)/C=C/c2ccc(O)cc2)c2c1CC(O)C(C)(C)O2 (stereo not drawn) | 23.9 µM (active)
43 | ClCc1nc2ccccc2c2ccccc12 | 23.9 µM (active)
44 | CCC(=O)Nc1nonc1-c1nc2ccccc2n1Cc1cccc2ccccc12 | inactive
45 | CCn1ncc(C2=NOC(C(=O)NCc3ccccc3)C2)c1C (stereo not drawn) | inactive
46 | CC(=O)N1CC(=O)N=C1SCC(=O)Nc1nc(C)c(-c2ccccc2)s1 | inactive
47 | C=CCOc1ccc(/C=C2\SC(N)=NC2=O)cc1OC | inactive
48 | Cc1onc(-c2ccccc2)c1C(=O)Nc1cc(C(F)(F)F)ccc1N1CCOCC1 | inactive
49 | CCOc1cccc(C2CC(=O)Nc3cc(OC)c(OC)cc32)c1 (stereo not drawn) | inactive
50 | CCN(c1ccccc1)S(=O)(=O)c1ccc(C(=O)NNC(=O)c2ccccc2F)cc1 | inactive
51 | C/C(=N\NC(=O)c1ccc(F)cc1)c1ccccn1 | inactive
52 | CCCCn1c(SCC(=O)c2cc(OC)ccc2OC)nc2cc(S(N)(=O)=O)ccc21 | inactive

Row | Compound | Potency
53 | CC(=O)c1cc(C#N)c(SCCC(C)C)nc1C | inactive
54 | CC1=CC(C)(C)N(S(=O)(=O)c2ccc(C)cc2)c2cc(C)ccc21 | inactive
55 | N=C1SCC(=O)N1c1ncc(Cc2cccc(Cl)c2)s1 | 3.01 µM (active)
56 | O=C(COc1ccccc1-c1ccccc1)N/N=C/c1ccc2ccccc2c1 | inactive
57 | CCC1=Nc2cc(C(=O)NCc3ccco3)ccc2Sc2ccc(C)cc21 | inactive
58 | COc1ccc(-c2[nH]ncc2/C=C(\C#N)C(=O)NC2CC2)cc1 | inactive
59 | Cc1cccc(C(=O)N[C@H](C(=O)Nc2nc3ccccc3[nH]2)C(C)C)c1 | inactive
60 | Cc1ccc(/C=C/C(=O)c2nc3ccccc3[nH]2)cc1 | 16.9 µM (active)
61 | C=CCNC(=S)N/N=C/c1cn(C)c2ccccc12 | inactive
62 | CC(=O)Nc1nc2ccc(-c3nc4ccccc4o3)cc2s1 | inactive
63 | COc1ccccc1/C=N/NC(=S)Nc1cccnc1 | inactive
64 | COC(=O)c1cc(C(=O)N2CCN(c3cccc(Cl)c3)CC2)cc([N+](=O)[O-])c1 | inactive
65 | CC1=NN(C(N)=S)C(=O)C1N=Nc1cccc([N+](=O)[O-])c1 (stereo not drawn) | inactive
66 | CCc1ccc(CNC(=O)Cc2ccc(NC(=O)C3=C(C)OCCS3)cc2)cc1 | inactive
67 | CCOC(=O)C1=C(COC(=O)/C=C/c2ccc(O)c(OC)c2)NC(=O)NC1C (stereo not drawn) | inactive
68 | COc1cc(OC)cc(C(=O)NCc2ccc3c(c2)CCN3C(=O)c2ccccc2)c1 | inactive
69 | Cc1c(CCC(=O)N[C@@H](C)C(=O)O)c(=O)oc2cc3oc4c(c3cc12)CCCC4 | inactive
70 | COc1ccc(-c2c(-c3cc(OC)c(OC)c(OC)c3)noc2C)cn1 | inactive
71 | CCOC(=O)c1c(C)[nH]c(C(=O)N/N=C/c2ccc(Br)cc2)c1C | 10.7 µM (active)
72 | NC(=S)N=Nc1c(O)n(Cc2ccc(Br)cc2)c2ccccc12 | inactive
73 | COc1ccc(/C=C/C(=O)c2cc(F)ccc2OC(=O)c2ccccc2OC)cc1OC | 6.75 µM (active)
74 | Cc1ccc(C)c(-n2c3nc(=O)[nH]c(=O)c-3cc3cc([N+](=O)[O-])ccc32)c1 | 16.9 µM (active)
75 | COC(=O)c1ccc(C)c(NS(=O)(=O)c2ccc(OC)cc2)c1 | inactive
76 | COc1ccc(C)cc1NS(=O)(=O)c1ccc(-c2cnc(C3CC3)o2)cc1 | inactive
77 | O=C(Oc1ccc(Cl)c2cccnc12)C12CC3CC(CC(C3)C1)C2 | inactive
78 | CCc1ccc(/C=N/NC(=O)c2cc(C3CC3)nc3ccccc23)s1 | inactive

Row | Compound | Potency
79 | COc1cc(/C=C\C(=O)OCn2nnc3ccccc3c2=O)cc(OC)c1OC | inactive
80 | C=CCn1c(SCC(=O)Nc2cccc(S(N)(=O)=O)c2)nc2sc(C)c(C)c2c1=O | inactive
81 | CCN(C(=O)COC(=O)c1cc([N+](=O)[O-])ccc1N1CCOCC1)c1ccccc1 | inactive
82 | COc1ccc([C@H]2CC(=O)C=C(c3ccc(OC)cc3OC)C2)cc1 | inactive
83 | CN(C)/C=N/c1sc2c(c1C#N)CCCC2 | inactive
84 | c1ccc(C2=Nn3c(nnc3-c3n[nH]c4c3CCC4)SC2)cc1 | inactive
85 | CCCC(=O)OCCNc1cc(Sc2nccn2C)c2nonc2c1[N+](=O)[O-] | 3.79 µM (active)
86 | O=C(/C=C/c1ccccc1)c1ccc(NC2=NCCCS2)cc1 | 21.3 µM (active)
87 | Cc1cc(C)cc(NS(=O)(=O)c2ccc(-c3cnc(C4CC4)o3)cc2)c1 | inactive
88 | Cc1ccc(COC(=O)c2cc([N+](=O)[O-])ccc2N2CCOCC2)cc1 | inactive
89 | CCCn1nc(Oc2nc(N(C)C)nc(N(C)C)n2)ccc1=O | inactive
90 | O=C(/C=C/c1ccco1)NC(=S)Nc1cccc(-c2nc3ccccc3o2)c1 | inactive
91 | O=C(NN=C1CCCC1)c1n[nH]c2c1CCCC2 | inactive
92 | COc1cc2c(cc1OC)-c1cc(NC3CCCCCC3)nc(=O)n1CC2 | inactive
93 | Cc1ccccc1Nc1nc(N)nc(COC(=O)c2cccc(S(=O)(=O)N(C)C)c2)n1 | inactive
94 | N=C1SCC(=O)N1c1ncc(Cc2ccccc2Cl)s1 | 8.49 µM (active)
95 | O=C(N1CCN(c2ccccn2)CC1)N1c2ccccc2Sc2ccccc21 | inactive
96 | CCOc1nc(OCC)nc(N2CCC(C)CC2)n1 | inactive
97 | CCOc1ccc(S(=O)(=O)Nc2ccc3oc(C)c(C(=O)OCCOC)c3c2)cc1 | inactive
98 | COc1cc(C2C(C#N)=C(N)Oc3cc(N)ccc32)cc(OC)c1OC (stereo not drawn) | inactive
99 | COc1cc(OC)cc(-c2cc3cc4c(cc3cn2)OCO4)c1 | inactive
100 | COc1cccc(C(=O)Nc2cc(NC(=O)c3cccs3)ccc2C)c1OC | inactive
101 | O=C1NC(=Nc2ccc(O)cc2)S/C1=C\C=C\c1ccco1 | inactive
102 | CCCc1noc2c1C(c1ccoc1)C(C#N)=C(N)N2 (stereo not drawn) | 23.9 µM (active)
103 | O=C(CCl)Nc1cccc(S(=O)(=O)NC2=NCCCCC2)c1 | 19 µM (active)
